# LASV entry inh = inhibitors of Lassa virus binding or entry into cells; Potency, µM (highest dose often 49.2 µM), for the others: at the top dose activity change, negative = inhibition, usual class: inhibitors; AID 720533; hit rate 4.1% among 18,000; Lassa virus pseudotyped entry inhibition, cell-based qHTS
# Marburg entry = blocks Marburg virus binding or cell entry; Marburg virus pseudotype entry/binding inhibition, cell-based; AID 720532; hit rate 6.5% among 18,000; Potency, µM (highest dose often 49.2 µM), for the others: at the top dose activity change, negative = inhibition, most hits filed as inhibitors
# * = called active by the depositor; ? = inconclusive; / = not tested or not shown; ! = not confirmed by another sample; [ ] = remark or other dose. Compounds with a hit are over-represented: about 7.1% of the library has one in this group of screens. Calls follow the shape of the full dose curve; tested in HEK293 cells. % is scaled to controls: 0 for no effect and ±100 for the full control effect; potency is read from the fitted curve at half-maximal effect.
SMILES,LASV entry inh,Marburg entry
O=S1(=O)CCSCCN1Cc1cccc(Cl)c1,/,18%
COCOCCn1cc(CN2CCS(=O)(=O)N(Cc3ccc(-c4ccc(F)cc4)cc3)C(C)C2=O)nn1 (stereo not given),-17%,24%
C=CCCC1(CCC)C(=O)C(=C(O)c2ccccc2)C(=O)C(CCC)=C1OC (stereo not given),6%[8.59 µM],-2%[8.59 µM]
CC(C)C[C@H]1COc2c(Cl)cccc2S(=O)(=O)N1C,/,12%
COC1=CC2C(=O)C(C(c3ccccc3)C2C)C1(C)O (stereo not given),-11%[8.59 µM],1%[8.59 µM]
COCC=CC1=CC2=CC(=O)C(C)(OC(=O)c3cnc4ccccc4n3)C(=O)C2=CN1Cc1ccc(OC)cc1 (stereo not given),11%[8.59 µM],-2%[8.59 µM]
C=C[C@@H](C)[C@@H](OP1(=O)O[C@@H](C=C)C[C@H](C=C)O1)[C@H](C)CO[Si](C)(C)C(C)(C)C (stereo not given in full),5%,?
CC(=O)OC[C@H]1O[C@H](C#Cc2ccc(C)cc2C)C=C[C@H]1OC(C)=O,?,-2%[8.59 µM]
C[C@]12CC[C@@H]3c4ccc(O)cc4C[C@@H](CCCCCCCCCS(=O)CCCC(F)(F)C(F)(F)F)[C@H]3[C@@H]1CC[C@@H]2O (stereo not given in full),6.3µM*,-14%
COc1cc(-c2cc(C)c3cccc(OC)c3n2)cc2c1OCCN(C(=O)CCn1ccc(C)n1)C2,35µM*,-1%
Cc1ccc(C(=O)Nc2ccc(S(=O)(=O)O)c3cc(S(=O)(=O)O)cc(S(=O)(=O)O)c23)cc1NC(=O)c1cccc(NC(=O)Nc2cccc(C(=O)Nc3cc(C(=O)Nc4ccc(S(=O)(=O)O)c5cc(S(=O)(=O)O)cc(S(=O)(=O)O)c45)ccc3C)c2)c1,-23%,3.1µM*!
COc1ccccc1CNc1ncnc2ccc(-c3ccccc3CN(C)C)cc12,-6%,20µM*
COC(=O)c1csc(C(=O)c2c[nH]c3ccccc23)n1,-1%,-2%
CO/C=C(/C(=O)OC)c1ccccc1Oc1cc(Oc2ccccc2C#N)ncn1,22µM*,28µM*
CCn1c(-c2nonc2N)nc2c(C#CC(C)(C)O)ncc(OCC3CCCN3)c21 (stereo not given),/,1.3µM*
CC1=C[C@@H](COc2ccccc2)O[C@@]2(C1)C(=O)N(Cc1ccccc1)c1ccccc12,7%[8.59 µM],?
O=S(=O)(O)c1cc(I)c(O)c2ncccc12,?,-20%
COc1ccc(O[C@@H]2[C@H](O)CO[C@@H]2C=CC#Cc2ccccc2)cc1,-28%[8.59 µM],8%[8.59 µM]
OCc1c[nH]c2ccccc12,32µM*!,32µM*!
CCCCC(=O)O[C@H]1CC[C@H]2[C@@H]3CCc4cc(O)ccc4[C@H]3CC[C@]12C,?,-15%
CC(C)CN1Cc2cc(Br)ccc2Oc2ccc(Cl)cc2S1(=O)=O,-10%,?
C=C[C@@H]1C[C@H](C=C)OP(=O)(OCC(=C)C)O1 (stereo not given in full),33%,50%
COc1cc2ncnc(Nc3cccc(Cl)c3)c2cc1OC,16µM*!,14µM*!
FC(F)(F)c1ccccc1-c1ccc2ncnc(NC3CCNCC3)c2c1,-19%,11µM*
CC[C@H](c1ccc(O)cc1)[C@@H](CC)c1ccc(O)cc1,?,14%[17.8 µM]
SMILES,LASV entry inh,Marburg entry
C[C@@H]1O[C@@H](O[C@H]2CC[C@]3(C=O)C4CC[C@]5(C)[C@@H](C6=CC(=O)OC6)CC[C@]5(O)[C@@H]4CC[C@]3(O)C2)[C@H](O)[C@H](O)[C@H]1O (stereo not given in full),0.11µM*,0.1µM*
C[n+]1cc2c3c(ccc2c2ccc4cc5c(cc4c21)OCO5)OCO3,20µM*,6.3µM*
COC(=O)[C@@H]1CC23C(=NC(c4ccc([N+](=O)[O-])cc4)=C(C(F)(F)F)[C@@H]2N(C)c2ccccc23)N1C(C)=O (stereo not given in full),-22%[8.59 µM],8%[8.59 µM]
CC[C@H]1CN2CC[C@@H]1C[C@H]2[C@@H](O)c1ccnc2ccc(OC)cc12,4%[17.8 µM],?
Nc1ccccc1C(=O)C=Cc1ccccc1,13%[8.59 µM],11%[8.59 µM]
Cn1ccc2c(C=Cc3ccc(F)cc3)cc3c(c21)C1CCC3C1 (stereo not given),-4%,-21%
C=CC[C@H]1C(=O)N2[C@@H](C[C@@H](C)[C@@H]2c2ccccc2)[C@@H](CC=C)C(=O)N2[C@H]1C[C@@H](C)[C@@H]2c1ccccc1,31%[8.59 µM],?
Oc1cccc(O)c1O,-8%,?
O=C(O)c1ccc(OCCCOc2ccc(C(=O)O)cc2)cc1,4%,8%
Nc1ccc(O)c([N+](=O)[O-])c1,-15%[107 µM],-16%[107 µM]
COC(=O)N[C@H](C(C(=O)OC)=C(C)NCc1ccccc1)c1ccccc1,/,-4%[8.59 µM]
COC(=O)C1=C(C(=O)OC)[C@@H]2N(C)c3ccccc3[C@@]23C[C@@H](C(=O)OC)N(C(=O)Nc2cccc(C#N)c2)C3=N1,0%[8.59 µM],27%[8.59 µM]
CC(CCC(=O)OC[C@H]1O[C@H](C#Cc2ccccc2)C=C[C@H]1Oc1ccc(C)cc1)=NO[C@@H](C)CN1CCCCc2nc(C)c(C)cc21,24%[8.59 µM],-16%[8.59 µM]
COc1ccc(/C=C/C(=O)c2ccc(O)cc2O)cc1,11%,4%
CC[C@@H]1CN2CCc3cc(OC)c(OC)cc3[C@H]2C[C@@H]1C[C@@H]1NCCc2cc(O)c(OC)cc21,0.35µM*,?
Cc1c(C(=O)NCCc2cccnc2)cnn1-c1nccc(-c2ccccc2F)n1,-5%,37%
COC(=O)N[C@@H](C=Cc1ccccc1)C[N+](=O)[O-],-19%[8.59 µM],7%[8.59 µM]
CN1CCCCC1CCN1c2ccccc2Sc2ccc(S(C)=O)cc21 (stereo not given),?,8.9µM*!
CC=COC(=O)N[C@@H](c1ccccc1)[C@]1(C(C)=O)CCOC1=O,24%[8.59 µM],7%[8.59 µM]
Nc1c(S(=O)(=O)O)cc(Nc2cccc3ccccc23)c2c1C(=O)c1ccccc1C2=O,-15%,5%
CC(C)N=C(N)/N=C(\N)Nc1ccc(Cl)cc1,0%[17.8 µM],-4%[17.8 µM]
Cc1cc(OCCOCC[N+](C)(C)Cc2ccccc2)ccc1C(C)(C)CC(C)(C)C,25µM*,22µM*
Cc1nc(-c2ccc(OCC(C)C)c(C#N)c2)sc1C(=O)O,7.9µM*,?
CC(C)C[C@@H]1COc2cccc(F)c2S(=O)(=O)N1,2%,15%
C[C@@H]1CC2CCCC2[C@]2(O1)C(=O)Nc1ccccc12 (stereo not given in full),26%[8.59 µM],-4%[8.59 µM]
SMILES,LASV entry inh,Marburg entry
CC(C)N1C(=O)[C@@H]2CSCCS(=O)(=O)N2C1=O,7%,17%
C=CCCN1C=C(C(=O)OCC)C(c2ccccc2)NC1=O (stereo not given),34%[8.59 µM],?
CC12C=C(C=CCCc3ccco3)C(C)(C1)[C@H](CCc1ccco1)CC2=O (stereo not given in full),-24%[8.59 µM],29%[8.59 µM]
O=C1[C@@H]2[C@H]3[C@H](O)[C@H](O)CC(=NOC[C@@H](O)COCc4ccco4)[C@@H]3CC[C@H]2C(=O)N1C[C@@H]1CCCO1,7%[8.59 µM],?
O=c1c(O)cc(C2Oc3cc(O)cc(O)c3CC2O)cc2c(C3Oc4cc(O)cc(O)c4CC3O)cc(O)c(O)c12 (stereo not given),5%,13µM*
COc1cccc([C@@H]2Oc3ccc(Br)cc3C(=O)[C@@H]2OC(=O)N[C@H](C)C2CCCCC2)c1,-14%[8.59 µM],-30%[8.59 µM]
C=CCOC(=O)N[C@H](C(C(=O)OC)=C(C)NCc1ccccc1)c1cccc(C(F)(F)F)c1,31%[8.59 µM],3%[8.59 µM]
O=C(NC1CCN(Cc2ccccc2)C1)c1cnn(-c2ncc3c(n2)-c2ccccc2CC3)c1C1CC1 (stereo not given),-15%,5µM*
CCC(C)(C)c1ccc(O)cc1,-2%,13%
C=CC(C)(C)c1c2c(c(O)c3c(=O)c4ccc(O)c(O)c4oc13)C=CC(C)(C)O2,?,20µM*
C#CCOCC#CC[C@@]1(C(=O)OC)C=C[C@@H](C)[C@H](c2ccccc2Br)N1C(=O)C(F)(F)F,/,-23%[8.59 µM]

# From PubChem
